Test results taken from PubChem BioAssay (NCATS).
Inconclusive results are not listed. Activity calls are given as the source filed them. The call rests on the fitted dose curve; in most records, active means well fitted inhibition curve with a large enough effect; inconclusive means small, poorly fitted or top-dose-only effect; inactive means no such curve, though single readings can be large or run the other way. Where a SMILES comes first, the peptide text is derived from it. The star is where a group is joined. Boc = CC(C)(C)OC(=O)*

Assay: Primary qHTS for small molecule stabilizers of the endoplasmic reticulum resident proteome: Secreted ER Calcium Modulated Protein (SERCaMP) assay (AID 1508630)
Settings: SH-SY5Y GLuc-SERCaMP (Gaussia luciferase released on ER calcium loss) secretion, thapsigargin, luminescence; series mostly up to 38.4 µM; activity change, negative = inhibition: at the top concentration
Method in brief: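 The SH-SY5Y reporter protocol was run at 3 concentrations up to 38.3 uM (primary) or 11 concentrations (follow-up): 16 h compound, 100 nM thapsigargin for 4 h, then extracellular luciferase luminescence.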
On the % scale 0 is the no-effect control and ±100 the full control effect; potency means the concentration at half of the fitted maximal effect.

Molecule	activity change, negative = inhibition	Potency
O=C(O)/C=C1\CCCc2ccccc2C1O (stereo not given)	-13.6% (inactive)	–
Nc1ncc2[nH]cnc2n1	-16.2% (inactive)	–
OC[C@H]1O[C@@H](n2cnc3c(N[C@H]4C[C@H]5CC[C@@H]4C5)ncnc32)[C@H](O)[C@@H]1O	14.5% (inactive)	–
CCCCCCCCCCCCCCCCOCC(CO)OC (stereo not given)	-17.7% [at 3.88 µM] (inactive)	–
COC1C(O)C(CO)OC1n1cnc2c(NC3CCCCC3)ncnc21 (stereo not given)	-1.47% (inactive)	–
C[C@@H](Cc1ccccc1)Nc1ncnc2c1ncn2[C@@H]1O[C@H](CO)[C@@H](O)[C@H]1O	-0.981% (inactive)	–
CCCCCCCCCCCCCCC[C@@H](O)[C@H](CO)NC(C)=O	-11.4% [at 3.88 µM] (inactive)	–
CCCCC/C=C\C/C=C\C/C=C\C/C=C\CCCC(=O)O[C@@H](CO)COC(=O)CCCCCCCCCCCCCCCCC	-0.0647% [at 3.88 µM] (inactive)	–
CCCN(C/C=C/I)C1CCc2cccc(O)c2C1 (stereo not given)	-20.4% (inactive)	–
CC(C)[C@H](NC(=O)CNC(=O)OC(C)(C)C)C(=O)N[C@H](C=O)C(C)C (Boc-Gly-Val-Val-aldehyde)	15.1% (inactive)	–
Cc1[nH]c(/C=C2/C(=O)Nc3ccc(S(=O)(=O)Cc4c(Cl)cccc4Cl)cc32)c(C)c1C(=O)N1CCCC1CN1CCCC1 (stereo not given)	-24.3% (inactive)	–
CCCCCCOC(=O)C1(O)CC2OC1(C)n1c3ccccc3c3c4c(c5c6ccccc6n2c5c31)C(=O)NC4 (stereo not given)	-23% [at 3.88 µM] (inactive)	–
Nc1ncnc2c1ncn2[C@H]1O[C@@H](CSCC[C@@H](N)C(=O)O)[C@H](O)[C@@H]1O	-7.74% (inactive)	–
CO[C@H]1C[C@@H]2CC[C@@H](C)[C@@](O)(O2)C(=O)C(=O)N2CCCC[C@H]2C(=O)O[C@H](C(C)C[C@H]2CC[C@@H](O)[C@H](OC)C2)CC(=O)[C@H](C)/C=C(\C)[C@@H](O)[C@@H](OC)C(=O)[C@H](C)C[C@H](C)/C=C/C=C/C=C/1C (stereo not given in full)	29% [at 21.6 µM] (inactive)	–
CNCC(=O)NCC(=O)N[C@@H](Cc1ccccc1)C(=O)N[C@@H](CC(C)C)C(=O)O (HELM PEPTIDE1{[Sar].G.F.L}$$$$V2.0)	-6.57% [at 3.88 µM] (inactive)	–
N[C@H](C(=O)O)C1C(C(=O)O)C1C(=O)O (stereo not given in full)	10.3% (inactive)	–
CCCCCCCCCCCCC/C=C/[C@@H](O)[C@H](CO)NC(=O)CCCCCCC	18.1% [at 3.88 µM] (inactive)	–
O=c1nc2ccccc2c2n1CC(CN1CCN(c3ccccc3)CC1)N2 (stereo not given)	14.6% (inactive)	–
CSCC[C@H](NC(=O)[C@H](Cc1ccccc1)NC[C@@H](NC[C@@H](N)CS)C(C)C)C(=O)O	9.65% (inactive)	–
CC(=O)NC1C(OC2OC(CC(O)C3OC([N+]4=CCC(=O)NC4=O)C(O)C3O)C(O)C(O)C2NC(=O)/C=C/CCCCCCCCC(C)C)OC(CO)C(O)C1O (stereo not given)	–	1000 nM (active)

Molecule	activity change, negative = inhibition	Potency
CC(N)(COP(=O)(O)O)C(=O)O (stereo not given)	-17.2% (inactive)	–
CCCCCCCCCCCCC/C=C/[C@@H](O)[C@H](CO)NC(=O)CCCCCCCCCCCCCCC	-18.7% [at 3.88 µM] (inactive)	–
CC(C)[C@H]1c2ccc(F)cc2CC[C@@]1(CCN(C)CCCc1nc2ccccc2[nH]1)OC(=O)C1CC1	168% (inactive)	–
CCCCC/C=C\C=C\[C@H](O)CCCCCCCC(=O)O	2.02% [at 0.478 µM] (inactive)	–
CCCCC[C@H](O)/C=C/C=C\C=C\C=C\[C@@H](O)[C@@H](O)CCCC(=O)O	7.52% [at 0.478 µM] (inactive)	–
CCCCC(C)(O)C/C=C/[C@H]1[C@H](O)CC(=O)[C@@H]1CCCCCCC(=O)O (stereo not given in full)	-15.4% [at 3.88 µM] (inactive)	–
H-LVVYPWTQR-OH	18.2% [at 3.88 µM] (inactive)	–
Cc1ccc2c(c1)C(=O)C1(O)CCN(c3ccccc3)C1=N2 (stereo not given)	33.2% [at 76.3 µM] (inactive)	–
CC1(C)Oc2ccc(C#N)cc2[C@@H](OC2=CC(=O)CC2)[C@@H]1O	–	inactive
OCc1cc2c(cn1)[nH]c1ccccc12	-19.9% (inactive)	–
C[C@@H](O)CNC(C)(C)CC(=O)N[C@@H]1CCc2ccccc2N(Cc2ccc(-c3ccccc3-c3nn[nH]n3)cc2)C1=O	-37.9% (inactive)	–
OC[C@H]1O[C@@H](n2cnc3c(NC4CCCC4)nc(Cl)nc32)[C@H](O)[C@@H]1O	-2.44% (inactive)	–
Nc1nc2c(ncn2[C@@H]2O[C@H](COP(=O)(O)OP(=O)(O)O)[C@@H](O)[C@H]2O)c(=O)[nH]1	20.5% (inactive)	–
N[C@@H](C(=O)O)[C@@H](CC(=O)O)c1ccc(Cl)cc1	-27.2% (inactive)	–
CCCCCCCC/C=C\CCCCCCCCOC[C@H](COP(=O)([O-])OCC[N+](C)(C)C)OC(C)=O	-15.7% [at 3.88 µM] (inactive)	–
NC1(C(=O)O)CCc2cc(P(=O)(O)O)ccc21 (stereo not given)	13.4% (inactive)	–
COc1cccc2c1C(=O)c1c(O)c3c(c(O)c1C2=O)C[C@@](O)(C(=O)CO)C[C@@H]3O[C@@H]1C[C@H](N)[C@H](O)[C@H](C)O1	99.2% (inactive)	–
COc1c(C=O)c(O)cc2c1C(=O)c1ccccc1C2=O	–	inactive
CC[C@]1(O)C[C@@H]2CN(CCc3c([nH]c4ccccc34)[C@@](C(=O)OC)(c3cc4c(cc3OC)N(C)C3[C@]45CCN4CC=C[C@](CC)(C45)[C@@H](OC(C)=O)[C@]3(O)C(=O)OC)C2)C1 (stereo not given in full)	42.4% [at 21.6 µM] (inactive)	–
COC(C)(C)CCCC(C)C/C=C/C(C)=C/C(=O)O (stereo not given)	-21.7% (inactive)	–
